Screen size: about 360,000 compounds; about 1,600 (0.44%) were called active. For the sample, actives were picked, then their nearest neighbours and some compounds at random. Unmarked numbers belong to inactive results.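 How the source made its calls: active means inhibition above the screen-wide average plus 3 SD (cut at about 13% in these data); inactive means the rest.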

The target in this assay is Galanin receptor type 3 (Homo sapiens) (UniProt O60755). Nature of the assay: blockers of human galanin receptor 3 – cell-based, fluorescence readout, primary screen (AID 651719).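 Further: forskolin and galanin both at EC90 stimulate the cells; cAMP rise reported by CNG channel membrane potential dye signal; 0% = forskolin plus galanin with DMSO and 100% = forskolin alone.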 The note with it: HEK293 GalR3-CNG cAMP membrane potential fluorescence; at 3 µM; hits give high values; galR3 body fused to GalR1 C-terminus.
Chain of Galanin receptor type 3 (Homo sapiens) (O60755 1-299 limits assumed): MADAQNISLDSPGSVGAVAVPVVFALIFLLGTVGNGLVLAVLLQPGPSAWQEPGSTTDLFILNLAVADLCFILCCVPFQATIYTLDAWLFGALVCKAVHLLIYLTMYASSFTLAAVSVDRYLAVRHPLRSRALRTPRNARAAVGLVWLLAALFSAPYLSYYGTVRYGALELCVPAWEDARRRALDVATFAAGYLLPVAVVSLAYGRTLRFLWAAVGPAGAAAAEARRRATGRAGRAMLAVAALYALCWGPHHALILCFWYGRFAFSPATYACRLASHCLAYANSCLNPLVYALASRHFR
In general, inhibition refers to the change of the read-out against control, counted positive when it falls. `NC(=O)c1ncn([C@@H]2O[C@H](C(=O)O)[C@@H](O)[C@H]2O)n1`: the inhibition is -7.36%.
In the case of `COC(=O)[C@H](CC(C)C)NS(=O)(=O)c1c(F)cccc1F` it was -4.91%; in that of `CCOC(=O)N1CCN(Cc2nc3cc(NC(C)=O)ccc3n2C)CC1`, -9.27%; in that of `CCN1/C(=C\c2ccc3ccccc3[n+]2CC)Sc2cc(C)ccc21`, 45.8% (active).
In the case of `C[C@@H]1CN([C@H](C)CO)C(=O)CCCn2cc(nn2)CO[C@H]1CN(C)C(=O)Nc1ccc(N2CCCCC2)cc1` it was -3.62%; in that of `CC1(C)OC(=O)C2=C(CC(CCc3ccccc3)OC2c2ccc(Cl)cc2)O1` (stereo not drawn), -5.79%; in that of `Nc1ncnc2c1ncn2[C@@H]1O[C@H](C(=O)NCC(F)(F)F)[C@@H](O)[C@H]1O`, -9.69%.
In the case of `CN(C)S(=O)(=O)c1ccc(C(=O)NCC(C)(C)N2CCOCC2)cc1` it was -0.16%; in that of `COc1cc(C(=O)Nn2c(O)c(C3=c4ccccc4=NC3=O)sc2=S)ccc1O`, 19.3% (active); in that of `CSc1nc2c(c(=O)[nH]1)C(c1cccc(Cl)c1Cl)CC(=O)N2` (stereo not drawn), 12.2%.
As for `COc1ccc(OC)c(NC(=O)CSc2nc(-c3ccccc3)cc(=O)[nH]2)c1`, the inhibition is -1.18%.
In the case of `COc1ccc(OC)c2c(N)c(C#N)c(C(F)(F)C(F)(F)F)nc12` it was 1.89%; in that of `CC(=O)c1c(C)[nH]c(C(=O)COC(=O)c2cccs2)c1C`, -4.13%; in that of `O=C(CC(O)(C(F)(F)F)C(F)(F)F)Nc1ccc(Cl)c(Cl)c1`, 58.6% (active).
For `O=C(NCCSCc1ccccc1)c1ccc(Cl)c(S(=O)(=O)N2CCOCC2)c1` the value was -7.04%; for `Nc1ncnc2c1ncn2[C@@H]1O[C@H](C(=O)N[C@@H](CCc2ccccc2)C(=O)N2CCCN(Cc3cccs3)CC2)[C@@H](O)[C@H]1O`, -6.23%; for `Cc1ccccc1C(=O)N[C@H](C(=O)N1CCC[C@H]1C(=O)NCc1ccccc1)C(C)C`, -4.85%.
As to `N#CC1=C(N)Oc2n[nH]c(CSc3ccccc3)c2C12C(=O)Nc1ccccc12` (stereo not drawn), the inhibition is -2.39%.
In the case of `CCCCOCC1CN(CCCC)S(=O)(=O)c2c(Oc3ccc(F)cc3)cccc2O1` (stereo not drawn) it was 2.7%; in that of `COc1cccc(CNC(=O)[C@H]2CCCN2C(=O)[C@H]2CCCN2C(=O)c2cc(F)cc(F)c2)c1`, -4.4%; in that of `COc1cc(Cl)c(C)cc1NC(=O)[C@@H]1CCCN1C(=O)c1cccs1`, 14% (active).
For `Cc1ccc(C)c(NC(=O)COC(=O)c2nn(C)c(=O)c3ccccc23)c1` the value was -2.16%; for `CN1C(=O)C(Br)(Br)CC1c1cccnc1` (stereo not drawn), -8.3%.
For `CCCN1Cc2cccc(C(=O)NCc3ccccc3)c2C1=O` the value was -3.84%; for `O=C1[C@@H](c2ccccc2)[C@@H](c2ccccc2)N1c1ccccc1`, -1.03%; for `CC(Nc1ccc([N+](=O)[O-])cc1[N+](=O)[O-])c1ccccc1` (stereo not drawn), -6.77%.
In the case of `CCOc1cc(C(=O)N2CCc3cc(OC)c(OC)cc3C2)ccc1OC(F)F`, the inhibition was 31.5% (active).
`Cc1c(C=O)c2ccccc2n1CCOc1ccccc1`: the inhibition is 2.42%.
In the case of `COc1ccc(NS(=O)(=O)c2ccc(C(=O)Nc3c(C)n(C)n(-c4ccccc4)c3=O)cc2)cc1` it was -0.08%.
In the case of `O=C(C(=O)N1CCC(CNC(=O)c2cccnc2Cl)CC1)c1cccs1` it was -2.12%; in that of `Cc1cc(C)c(C#N)c(SCc2ccc3c(c2)OCO3)n1`, -0.74%.
In the case of `COc1ccc(CCNc2nc3ccc(C)cc3n3cnnc23)cc1OC` it was 18.6% (active); in that of `COc1ccc(NS(=O)(=O)c2cc(NC(=O)c3ccc(S(=O)(=O)N(C)C)cc3)ccc2N2CCOCC2)cc1`, -5.13%; in that of `Brc1ccc(COCCc2cn(Cc3ccccc3)c3ccccc23)cc1`, 3.44%.
Take `c1coc(CNc2ncnc3ccccc23)c1`: the inhibition was 82.2% (active).
In the case of `COc1ccc(C2Nc3ccccc3C(=O)N2Cc2ccccc2)cc1Cn1nnc2ccccc21` (stereo not drawn) it was -2.99%; in that of `O=C(NCc1ccccc1)[C@H]1CCCN1C(=O)[C@H]1CCCN1C(=O)N1CCOCC1`, -7.58%.
For `COc1ccc(C(=O)NC2CC(C)(C)Cc3c2cnn3-c2ccccc2C)o1` (stereo not drawn) the value was -3.9%.
In the case of `CCCOc1ccc(Cc2c(O)nc(SC)[nH]c2=O)cc1C` it was -4.3%; in that of `COc1cc2c(cc1OC)CN(C(=O)c1ccc(S(=O)(=O)N3CCCCCC3)cc1)CC2`, 1.33%; in that of `CCc1ccc(-c2nc(SCC(=O)NC3CCCC3)n[nH]2)cc1`, 24.9% (active).
For `C=CC1=CCN(S(=O)(=O)C(C)(C)C)[C@@H]1CCO`, the inhibition was -6.58%.
`Cc1ccc(S(=O)(=O)NC(=O)c2cccc(C)c2)cc1`: the inhibition is -0.66%.
For `NC(=O)c1ccc(NC(=O)COC(=O)C(Cc2ccccc2)NC(=O)c2ccccc2)cc1` (stereo not drawn) the value was 15.4% (active).
For `CCOc1ccc(Br)cc1S(=O)(=O)N1CCC(C(=O)O)CC1` the value was -0.52%.
For `COC(=O)C1=C(C)NC(=S)NC1c1ccc(OC)cc1` (stereo not drawn), the inhibition was -6.49%.
On to `CCOc1ccc(C(C)=O)cc1COC(=O)c1cnc(Cl)c(Cl)c1`, for which the inhibition is 13.8% (active).
For `CCN(CC(=O)NCc1ccc(Cl)cc1)C(=O)c1c(C)noc1C` the value was -4.16%; for `Cc1cc2c(nc1C)CCCN2C`, -4.98%; for `O=C1COc2ccc(C(=O)COC(=O)CCOc3ccccc3)cc2N1`, -1.45%.
For `Cc1c(C(=O)NCCCc2ccccc2)cccc1[N+](=O)[O-]` the value was -5.51%.
For `CC(=O)OC(C)C[N+](C)(C)C` (stereo not drawn) the value was 32.6% (active); for `COc1ccc(-c2ccc3c(n2)CCCN3S(=O)(=O)c2ccc(C)cc2)cc1`, -6.68%.

Values taken from PubChem BioAssay AID651719 (The Scripps Research Institute Molecular Screening Center, 2012).
